Results filed as inconclusive are left out. The source made the active and inactive calls. Rule for the calls, unless noted: active = hit-call score of the fitted dose curve at least 0.9, where 1 is the maximum; inactive = score below 0.9.
Legend:
[1] = CCTE_Shafer_MEA_acute_per_network_burst_spike_number_mean: CCTE's Neural Acute Assay for Average Number of Spikes in a Network Burst, Shafer Lab (AID 2284019);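 for AC50: curve fitted for loss of signal so actives reduce spikes per network burst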
Outline: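 Percent change from baseline in mean spikes per network burst, spikes detected at 8x rms noise. Each compound at 0.03-40 uM in at least three wells of rat cortical cultures, recorded 40 min before and 40 min during exposure.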

[2] = CCTE_Shafer_MEA_acute_per_network_burst_spike_number_std: CCTE's Neural Acute Assay for Standard Deviation of Number of Spikes in a Network Burst, Shafer Lab (AID 2284020);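 note: fitted for decrease in spike-number SD versus DMSO so actives lower it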
Outline: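 Endpoint: percent change from 40 min baseline in standard deviation of spikes per network burst, after 40 min compound exposure (0.03-40 uM, 37 C). Cortical rat neurons on MEA at DIV 13 or 15; spikes detected at 8x rms noise, 300-5000 Hz band-pass.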

[3] = CCTE_Shafer_MEA_acute_per_network_burst_electrodes_number_mean: CCTE's Neural Acute Assay for Mean Number of Electrodes in a Network Burst, Shafer Lab (AID 2284021);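 note: curves fitted for decreases only so hits reduce electrodes per burst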
Outline: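 Percent change from baseline was computed as mean electrode count per network burst, comparing 40 min recordings before and during compound (0.03-40 uM) exposure. Cultures were rat cortical neurons at DIV 13 or 15, recorded on MEAs at 37 C with an adaptive 8x rms threshold.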

[4] = CCTE_Shafer_MEA_acute_network_burst_percentage: CCTE's Neural Acute Assay for Percentage of Network Bursts, Shafer Lab (AID 2284022);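 note: curves fitted for loss so actives lower network burst percentage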
Outline: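 Network burst percentage (spikes in network bursts divided by total spikes) recorded at 37 C over 40 min baseline and 40 min after compound, 0.03-40 uM, in rat cortical cultures at DIV 13 or 15. Analysed as percent change from baseline versus DMSO.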

[5] = CCTE_Shafer_MEA_acute_cross_correlation_area: CCTE's Neural Acute Assay for Area of Cross Correlation, Shafer Lab (AID 2284024);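 note: rat primary cortical neuron networks on 48-well MEA at DIV 13 or 15 with 40 min exposure; area under pooled inter-electrode spike cross-correlation near zero lag as percent change from own baseline; curves fitted for loss of cross-correlation area so actives lower synchrony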
Outline: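 Percent change in well-wide cross-correlation area (window around zero lag) between 40 min baseline and 40 min post-compound recordings, 37 C; rat cortical cultures on MEA at DIV 13 or 15, dosed 0.03-40 uM, wells needing >/= 10 active electrodes.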

[6] = CCTE_Shafer_MEA_acute_cross_correlation_HWHM: CCTE's Neural Acute Assay for Cross Correlation at Half Width at Half Maximum, Shafer Lab (AID 2284026);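 note: percent change per well from pre-dose baseline in spike cross-correlogram half width; hits are a decrease in cross-correlogram half width relative to DMSO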
Outline: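 Per-well percent change in cross-correlogram half width at half maximum, derived from 40-min recordings before and after compound (0.03-40 uM) at 37 C. Cultures were rat cortical neurons, DIV 13 or 15, with adaptive spike detection at 8x rms.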

[7] = CCTE_Shafer_MEA_acute_synchrony_index: CCTE's Neural Acute Assay for Synchrony, Shafer Lab (AID 2284027);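 note: network synchrony index of spontaneous spiking in primary rat cortical neurons on MEAs; fitted for loss of signal so actives lower synchrony relative to DMSO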
Outline: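 The synchrony index is taken as percent change per well between a 40 min baseline and a 40 min recording with compound (0.03–40 uM), at 37C. Rat cortical cultures on multiwell MEAs at DIV 13 or 15, spike threshold 8× rms noise.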

[8] = CCTE_Deisenroth_AIME_96WELL_CTox_Active: Cytotoxicity Assessment (CTOX) in CCTE's 96-well Estrogen Receptor Transactivation Assay with AIME metabolic competence (metabolism positive), Deisenroth Lab (AID 2284028; active = hit-call score of the fitted dose curve at least 0.9, where 1 is the maximum)
Method: CCTE_Deisenroth_AIME_96WELL (AIME metabolism assay) is a cell-based, single-readout assay that uses VM7Luc4E2, a human mammary gland/breast cell line, with measurements taken at 24 hour after chemical dosing in a 96-well plate.CCTE_Deisenroth_AIME_96WELL_CTox_Active is one of four assay components measured or calculated from the CCTE_Deisenroth_AIME_96WELL assay. It is designed to make measurements of a protease substrate, a type of viability indicator, as detected with substrate cleavage to a fluorescent probe in living cells.CCTE_Deisenroth_AIME_96WELL_CTox_Active is a component of the CCTE_Deisenroth_AIME_96WELL assay that measures the effect of retroftting the VM7Luc ERTA assay with the Alginate Immobolization of Metabolic Enzymes (AIME) metabolism method. AIME is optimized to impart phase I hepatic metabolism using phenobarbital/beta-naphthoflavone induced hepatic S9 from male Sprague Dawley rats. Parent chemicals are incubated for 2 hours in the AIME assay prior to transfer to the VM7Luc ERTA assay plate. […] This endpoint evaluates cytotoxicity in metabolism positive mode. Using a type of flourescent probe in VM7Luc cells, loss-of-signal activity can be used to understand loss of viability. This assay endpoint, CCTE_Deisenroth_AIME_96WELL_CTox_Active, was analyzed with bidirectional fitting in the ERTA assay. […]

[9] = target: Estrogen receptor (Homo sapiens) (UniProt P03372); experiment: CCTE_Deisenroth_AIME_96WELL_LUC_Active: CCTE's 96-well Estrogen Receptor Transactivation Assay with AIME metabolic competence (ERTA luciferase; metabolism positive), Deisenroth Lab (AID 2284023; active = hit-call score of the fitted dose curve at least 0.9, where 1 is the maximum)
Outline: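 Metabolism-positive mode: induced rat hepatic S9 in alginate microspheres conditions test solutions (0.002 - 200 uM, 10 points) for 2 hours. VM7Luc4E2 ER luciferase reporter cells then exposed 24 h; positive-direction fit against 17beta-estradiol, n=4 typical.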

[10] = target: Estrogen receptor (Homo sapiens) (UniProt P03372); experiment: CCTE_Deisenroth_AIME_96WELL_LUC_Inactive: CCTE's 96-well Estrogen Receptor Transactivation Assay without AIME metabolic competence (ERTA luciferase; metabolism negative), Deisenroth Lab (AID 2284025; active = hit-call score of the fitted dose curve at least 0.9, where 1 is the maximum)
Outline: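 Metabolism-negative arm: chemicals (0.002–200 uM, 10 points) incubated 2 h with alginate-water microspheres, then medium moved onto VM7Luc4E2 cells for 24 h luciferase read-out. Positive direction vs 17beta-estradiol; n≥4 experiments.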

Measured: AC50

Estrogen receptor (Homo sapiens), sequence (P03372 whole entry, looked up): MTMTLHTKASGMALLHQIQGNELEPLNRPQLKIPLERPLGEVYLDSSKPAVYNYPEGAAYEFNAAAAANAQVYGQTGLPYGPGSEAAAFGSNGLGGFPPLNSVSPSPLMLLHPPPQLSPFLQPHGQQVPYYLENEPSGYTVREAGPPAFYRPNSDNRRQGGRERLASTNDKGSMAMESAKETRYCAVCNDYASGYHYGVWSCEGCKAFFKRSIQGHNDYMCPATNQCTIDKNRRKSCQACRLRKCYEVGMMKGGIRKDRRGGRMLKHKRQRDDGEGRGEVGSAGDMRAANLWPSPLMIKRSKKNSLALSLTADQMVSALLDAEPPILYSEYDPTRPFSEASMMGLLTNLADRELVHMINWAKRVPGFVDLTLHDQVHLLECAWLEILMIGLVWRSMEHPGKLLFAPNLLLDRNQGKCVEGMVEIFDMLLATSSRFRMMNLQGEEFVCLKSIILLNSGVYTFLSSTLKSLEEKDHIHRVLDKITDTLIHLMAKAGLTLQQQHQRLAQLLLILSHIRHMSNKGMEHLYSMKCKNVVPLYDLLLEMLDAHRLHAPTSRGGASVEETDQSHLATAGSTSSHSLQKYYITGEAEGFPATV

C[Si]1(C)O[Si](C)(C)O[Si](C)(C)O[Si](C)(C)O1
inactive: [1] | [2] | [3] | [4] | [5] | [6] | [7]

CC(=O)Oc1ccccc1C(=O)O
inactive: [1] | [2] | [3] | [4] | [5] | [6] | [7]

Cc1ccc2ncccc2c1
inactive: [1] | [2] | [3] | [4] | [5] | [6] | [7]

CC(C)(C)c1cc(O)c(C(C)(C)C)cc1O
inactive: [3] | [4] | [7]
active: [1] 4.33 µM | [2] 30.7 µM | [6] 31.7 µM

COc1cccc2c1C(=O)c1c(O)c3c(c(O)c1C2=O)C[C@@](O)(C(=O)CO)C[C@@H]3O[C@H]1C[C@H](N)[C@H](O)[C@H](C)O1
active: [8] 51.6 µM

COc1cc(/C=C/C(=O)CC(=O)/C=C/c2ccc(O)c(OC)c2)ccc1O
inactive: [9] | [10]
active: [8] 63 µM

FC(F)(F)C(F)(F)C(F)(F)C(F)(F)C(F)(F)C(F)(F)CCI
inactive: [1] | [2] | [3] | [4] | [5] | [6] | [7]

NS(=O)(=O)c1cc2c(cc1Cl)NCNS2(=O)=O
inactive: [1] | [2] | [3] | [4] | [5] | [6] | [7]

C=CCOC(=O)c1ccccc1C(=O)OCC=C
inactive: [1] | [2] | [3] | [4] | [5] | [6] | [7]

Nc1ccc2c(c1)C(=O)c1ccccc1C2=O
inactive: [1] | [2] | [3] | [4] | [5] | [6] | [7]

CCCc1cc(=O)[nH]c(=S)[nH]1
inactive: [1] | [2] | [3] | [4] | [5] | [6] | [7]

CCCCCCCCCCO
active: [6] 20 µM | [7] 20 µM
inactive: [1] | [2] | [3] | [4] | [5]

O=C(O)CCCCC(=O)O
inactive: [1] | [2] | [3] | [4] | [5] | [6] | [7]

NCC1(Cc2noc(=O)[nH]2)CCCCC1
inactive: [1] | [2] | [3] | [4] | [5] | [6] | [7]

CN1CCCC1=O
inactive: [1] | [2] | [3] | [4] | [5] | [6] | [7]

Nc1ccccc1N
inactive: [1] | [2] | [3] | [4] | [5] | [6] | [7]

Cc1ccc(C(C)C)c(O)c1
inactive: [1] | [2] | [3] | [4] | [5] | [6] | [7]

CC(=O)C(C)=CC1C(C)=CCCC1(C)C (stereo unspecified)
active: [7] 20 µM
inactive: [1] | [2] | [3] | [4] | [5] | [6]

Nc1nc(N)c2nc(CNc3ccc(C(=O)N[C@@H](CCC(=O)O)C(=O)O)cc3)cnc2n1
inactive: [1] | [2] | [3] | [4] | [5] | [6] | [7]

c1cc(-c2ccncc2)ccn1
inactive: [1] | [2] | [3] | [4] | [5] | [6] | [7]

COc1ccc2c(c1)c(CC(=O)O)c(C)n2C(=O)c1ccc(Cl)cc1
inactive: [1] | [2] | [3] | [4] | [5] | [6] | [7]

Clc1cc(Cl)c(Cl)cc1Cl
inactive: [1] | [2] | [3] | [4] | [5] | [6] | [7]

Cc1ccc(C)c(O)c1C
inactive: [1] | [2] | [3] | [4] | [5]
active: [6] 33.9 µM | [7] 31.6 µM

CNCc1cc(F)ccc1Oc1ccc(Cl)c(Cl)c1
active: [1] 32.6 µM | [2] 31.7 µM
inactive: [3] | [4] | [5] | [6] | [7]

CCOC(=O)C(C)(C)Oc1ccc(Cl)cc1
inactive: [1] | [2] | [3] | [4] | [5] | [6] | [7]

C=CCc1ccc(O)c(OC)c1
active: [4] 31.1 µM | [7] 20 µM
inactive: [1] | [2] | [3] | [5] | [6]

CCCCCCCCCCCCCCCCCC(=O)O
inactive: [1] | [2] | [4] | [5] | [6] | [7]

COc1ccc(S(=O)(=O)N2C(=O)[C@@](c3ccccc3OC)(N3C[C@H](O)C[C@H]3C(=O)N(C)C)c3cc(Cl)ccc32)c(OC)c1
inactive: [1] | [2] | [3] | [4] | [5] | [6] | [7]

CN[C@H]1CC[C@@H](c2ccc(Cl)c(Cl)c2)c2ccc(S(N)(=O)=O)cc21
inactive: [1] | [5] | [6]
active: [2] 20 µM | [3] 29.9 µM | [4] 31 µM | [7] 32 µM
